Results taken from ChEMBL document CHEMBL3988442, “University of Dundee, Small-Polar-MMV Screening Library” (2021).
Out of some 69,000 compounds screened, about 1,000 (1.4%) showed an effect of 50% or more. The full list was thinned out, with strong results kept by preference.

Test system: Leishmania donovani
Assay: Leishmania intramacrophage assay
Type: functional, organism-based
Design: scale not given: in the data most compounds retested in dose-response had high values

CCNC(=O)[C@@H]1C[C@H](N)CN1Cc1ccc(-c2cc[nH]n2)o1
Percent Effect (30.3 µM, […]): 11.56%

COC(=O)NCC(=O)N(C)CC1Cc2ccccc2CN1C (stereo not given)
Percent Effect (30.3 µM, […]): 52.66%

O=c1[nH]ncc(NCCOc2cccc(Br)c2)c1Cl
Percent Effect (30.3 µM, […]): 33.92%

O=C(CN(Cc1cccc(F)c1)CC1CCCO1)N1CCCC1 (stereo not given)
Percent Effect (30.3 µM, […]): -8.596%

COC(C)(C)CC(C)NCc1cc(-c2ccco2)on1 (stereo not given)
Percent Effect (30.3 µM, […]): -19.81%

CSCC(C)(O)CNS(=O)(=O)c1cccc(Cl)c1 (stereo not given)
Percent Effect (30.3 µM, […]): 18.54%

COc1ccc([C@@H]2C[C@H](NC(C)=O)C[C@H](CCc3ccccc3)O2)cn1
Percent Effect (30.3 µM, […]): 22.12%

Fc1cccc(-c2cccc(N3CCC(NC4CCCOC4)CC3)c2)c1 (stereo not given)
Percent Effect (30.3 µM, […]): 98.85%

COc1ccc(CN2CCC3(CC2)CN(c2ccccn2)CCO3)cc1.O=C(O)C(F)(F)F.O=C(O)C(F)(F)F
Percent Effect (30.3 µM, […]): -28.76%

Cc1[nH]c2ccccc2c1CCNc1ncnc2c1CCNCC2
Percent Effect (30.3 µM, […]): 16.03%

COc1cccc(CN(C)C(=O)c2ccc(NC(C)=O)s2)c1OC
Percent Effect (30.3 µM, […]): 52.82%

CCc1c(C)sc2c1c(N)nc(=O)n2CCCN(C)C
Percent Effect (30.3 µM, […]): 34.84%

O=C(O)C(F)(F)F.O=C(O)C(F)(F)F.O=C1NC2(CCN(Cc3cccs3)CC2)CC1c1ccncc1 (stereo not given)
Percent Effect (30.3 µM, […]): 15.69%

Cc1nc(CNCc2cccc(OC34CCCN(CC3)C4)c2)n[nH]1 (stereo not given)
Percent Effect (30.3 µM, […]): 36.42%

CCC(OC)C(=O)NCc1cc2n(n1)CCCN(C1CCCCC1)C2 (stereo not given)
Percent Effect (30.3 µM, […]): 1.469%

CC(C)N(C)C(=O)C1CSCN1S(=O)(=O)c1ccccc1F (stereo not given)
Percent Effect (30.3 µM, […]): 51.74%

COc1ccc(C)cc1NC(=O)Nc1cnc(N2CCCC2)nc1
Percent Effect (30.3 µM, […]): -0.2164%

CN[C@@H](CO)C(=O)NCc1cc2n(n1)CCCN(C1CCCCC1)C2
Percent Effect (30.3 µM, […]): 3.405%

COCCCNC(=O)COc1ccccc1C(F)(F)F
Percent Effect (30.3 µM, […]): 6.767%

Cc1ccoc1C(=O)NCCS(=O)(=O)N1CCSCC1
Percent Effect (30.3 µM, […]): 62.05%

CS(=O)(=O)NCc1cn2c(n1)CN(Cc1cccnc1)CC2.O=C(O)C(F)(F)F.O=C(O)C(F)(F)F
Percent Effect (30.3 µM, […]): 33.92%

Cc1nc(C(C)Nc2ncnc3c2CCNCC3)c(C)s1 (stereo not given)
Percent Effect (30.3 µM, […]): 9.224%

Cc1cccc(NC(=O)CNC(=O)c2ccccc2F)c1
Percent Effect (30.3 µM, […]): -11.93%

Cc1noc(C)c1-c1cncc(C2CCCN2Cc2cn(C)cn2)n1 (stereo not given)
Percent Effect (30.3 µM, […]): 19.34%

Cc1csc(NC(=O)c2cnc(C3CCCN3)cn2)n1.Cl (stereo not given)
Percent Effect (30.3 µM, […]): 7.514%

Cc1ccc(C)c(CSc2nnc(C(N)C(C)C)o2)c1.Cl (stereo not given)
Percent Effect (30.3 µM, […]): -13.85%

Cc1cc(C)n(CC2CCCN2CC(=O)N(C)Cc2ccc(C)o2)n1 (stereo not given)
Percent Effect (30.3 µM, […]): 94.04%

CN(CCCNC(=O)C1CCCN(C(N)=O)C1)S(C)(=O)=O (stereo not given)
Percent Effect (30.3 µM, […]): 4.871%

CNC(=O)[C@@]12CCO[C@@H]1CCN(S(=O)(=O)c1cccnc1)C2.O=C(O)C(F)(F)F
Percent Effect (30 µM, 30.03 µM): -13.7%

CCc1nc(CN(C)CC(=O)NC(C)C)cs1
Percent Effect (30.3 µM, […]): 35.21%

CCCc1cc(C(=O)N[C@H](C)[C@@H](O)c2ccc(O)cc2)n(C)n1
Percent Effect (30.3 µM, […]): 13.63%

CCCc1cc(C(=O)NC(C)c2ccccc2)n(C)n1 (stereo not given)
Percent Effect (30.3 µM, […]): 52.97%

CCCc1cc(C(=O)N[C@@H](CO)[C@@H](O)c2ccccc2)n(C)n1
Percent Effect (30.3 µM, […]): 0.7938%

CN(Cc1ccco1)C(=O)NCc1ccnc(SC(C)(C)C)c1
Percent Effect (30.3 µM, […]): 10.46%

CCn1cc(CNCc2ccc(C(=O)OC)cc2)c(C)n1
Percent Effect (30.3 µM, […]): -10.67%

CN(C)CC1(O)CCCN(C(=O)Cc2ccc(Cl)c(Cl)c2)C1 (stereo not given)
Percent Effect (30.3 µM, […]): -2.799%

CC(C)Nc1nc(N2CCCC2)nc2c1CN(c1ncc(F)cn1)CC2
Percent Effect (30.3 µM, […]): 60.7%

CC(C)Nc1nc(N2CCCC2)nc2c1CN(C(C)C)CC2
Percent Effect (30 µM, 30.03 µM): -2.181%

Cc1nc(CN2CCc3nc(N4CCCC4)nc(NC(C)C)c3C2)cs1
Percent Effect (30.3 µM, […]): 51.28%

Cc1nc(CN2CCc3nc(NC(C)C)nc(C)c3C2)cs1
Percent Effect (30.3 µM, […]): 4.033%

CCC(C)N1CCc2nc(N3CCCC3)nc(NC(C)C)c2C1 (stereo not given)
Percent Effect (30.3 µM, […]): 35.6%

CC(C)Nc1nc(N2CCCC2)nc2c1CN(C)CC2
Percent Effect (30.3 µM, […]): 20.69%

O=C(OCc1cccs1)c1cccc(C(=O)N2CCCC2)n1
Percent Effect (30.3 µM, […]): 3.746%

Cn1cc(-c2ncc3c(c2C(=O)O)CCN(Cc2ccco2)C3)cn1.O=C(O)C(F)(F)F
Percent Effect (30.3 µM, […]): 10.3%

Cc1ccc(C(=O)NCc2ccnc(N(C)C)c2)c(C)c1
Percent Effect (30.3 µM, […]): 24.48%

O=C(c1ccccn1)N1CCCC(c2ncncc2-c2ccncc2)C1 (stereo not given)
Percent Effect (30.3 µM, […]): -13.38%

O=C(O)C(F)(F)F.O=C1NCC[C@]12CN(CC1CCOCC1)C[C@H]2c1ccccc1
Percent Effect (30.3 µM, […]): 7.927%

Nc1ncccc1C(=O)NCc1cccc(Br)c1
Percent Effect (30.3 µM, […]): 45.5%

Cc1cccc(CNC(=O)c2cccnc2N)c1
Percent Effect (30.3 µM, […]): 26.02%

COc1cccc(CNC(=O)c2cccnc2N)c1
Percent Effect (30.3 µM, […]): 50.32%

COc1ccc(C(=O)NS(=O)(=O)c2cc(Cl)sc2Cl)cc1OC(F)F
Percent Effect (30.3 µM, […]): 16.5%

CCn1cc(NC(=O)NCC(c2ccsc2)N(C)C)cn1 (stereo not given)
Percent Effect (30 µM): 19.68%

COc1ccc(CC(=O)N2CCCC(n3cccn3)C2)cc1F (stereo not given)
Percent Effect (30 µM): 5.405%

CNC(=O)c1sccc1S(=O)(=O)Nc1ccc(C)cc1
Percent Effect (30.3 µM, […]): 8.63%

CN1CCOC(CN(C(=O)Cc2ccccc2F)c2nccs2)C1 (stereo not given)
Percent Effect (30 µM, 30.03 µM): -6.347%

c1ccc(Cc2nc(CN3CCCC3Cn3cncn3)cs2)cc1 (stereo not given)
Percent Effect (30 µM): -0.1933%

Cc1ccc2nc(C3CCCN3Cc3csc(C)n3)[nH]c2c1 (stereo not given)
Percent Effect (30.3 µM, […]): 32.46%

Cc1ccc2nc(C3CCCN3Cc3cccc(CCN)c3)[nH]c2c1 (stereo not given)
Percent Effect (30.3 µM, […]): 54.52%

Cc1ccc2nc(C3CCCN3Cc3scnc3C)[nH]c2c1 (stereo not given)
Percent Effect (30.3 µM, […]): 25.37%

O=C1NCCN(Cc2ccoc2)C1CC(=O)N1CCc2sccc2C1 (stereo not given)
Percent Effect (30.3 µM, […]): 23.18%

CN(CC(=O)NC1(C)CCS(=O)(=O)C1)Cc1ccc(Br)cc1 (stereo not given)
Percent Effect (30 µM): -0.9039%

CN(C)C(=O)CN1CCC2(COCc3cnc(-c4cccnc4)nc32)C1.O=C(O)C(F)(F)F.O=C(O)C(F)(F)F (stereo not given)
Percent Effect (30.3 µM, […]): 71.1%

CN(C)C(=O)CN1CCC2(COCc3cnc(-c4ccccc4)nc32)C1 (stereo not given)
Percent Effect (30.3 µM, […]): 31.1%

O=C(O)C(F)(F)F.c1cnc(N2CCC3(COCc4cnc(-c5cccnc5)nc43)C2)nc1 (stereo not given)
Percent Effect (30 µM, 30.03 µM): 17.52%

CN(C)C1CCN(C(=O)c2cccc(S(=O)(=O)NCC3(C)COC3)c2)C1 (stereo not given)
Percent Effect (30.3 µM, […]): 28.53%

CCn1cc(CN2CCCC(COc3ccccc3F)C2)cn1 (stereo not given)
Percent Effect (30.3 µM, […]): 32.99%

Cn1nccc1CN1CCCC(COc2ccccc2F)C1 (stereo not given)
Percent Effect (30.3 µM, […]): 53.5%

CC(C)n1c(C2CCCN(Cc3ccnn3C)C2)nc2ccccc21 (stereo not given)
Percent Effect (30 µM, 30.03 µM): 7.956%

COc1ccc(CN2Cc3[nH]nc(C(=O)N(C)C)c3C2)cc1
Percent Effect (30.3 µM, […]): 5.856%

COc1ccc(CCCN(C)C(=O)c2cc(Cl)c[nH]2)cc1OC
Percent Effect (30.3 µM, […]): 32.32%

COCCN(C)Cc1ccc(OC)c(OC(F)F)c1
Percent Effect (30 µM, 30.03 µM): 7.354%

COc1ccc(CCN(C)CCS(=O)(=O)c2ccc(Cl)cc2)cc1OC
Percent Effect (30.3 µM, […]): 7.861%

COc1ccc(CN(C)CCS(=O)(=O)c2ccc(Cl)cc2)cc1OC
Percent Effect (30.3 µM, […]): 56.02%

CCN(CCS(=O)(=O)c1ccc(Cl)cc1)Cc1ccc(OC)c(OC)c1
Percent Effect (30.3 µM, […]): 54.72%

CCN(Cc1nccs1)Cc1cc(Cl)ccc1OC
Percent Effect (30.3 µM, […]): -1.846%

Cc1cc(C)n(Cc2ccc(-c3noc(C(=O)NC[C@@H](C)O)n3)cc2)n1
Percent Effect (30.3 µM, […]): 18.71%

O=C(O)C(F)(F)F.O=C(O)C(F)(F)F.c1cnc(N2CCC3(CCN(Cc4ccncc4)CC3)CC2)nc1
Percent Effect (30 µM, 30.03 µM): 38.21%

Cc1nccn1CC1CCCN(S(=O)(=O)c2cnn(C)c2)C1 (stereo not given)
Percent Effect (30.3 µM, […]): 12.01%

O=C(N1CCOCC1)N1CCOC[C@H](Oc2ccc(C(F)(F)F)cc2)C1
Percent Effect (30.3 µM, […]): -1.363%

COc1cc(Cl)c(CN2CCC(C(N)=O)C2)cc1Cl (stereo not given)
Percent Effect (30.3 µM, […]): 31.88%

COc1cc(CN2CC[C@@H](N3CCCCCC3)[C@H](O)C2)cc(Cl)c1OC
Percent Effect (30.3 µM, […]): 50.85%

COc1cc(Cl)cc(CN2CCCC(N3CCCC3)C2)c1OC (stereo not given)
Percent Effect (30.3 µM, […]): 12.54%

COCCC(=O)N1CCC2(CCN(Cc3ccc(OC)c(F)c3)C2)C1 (stereo not given)
Percent Effect (30.3 µM, […]): -20.78%

CC(=O)NCc1ccc(C(=O)N2CCCc3c(F)ccc(C)c32)cc1
Percent Effect (30.3 µM, […]): 35.68%

COc1cccc2c1OCC(Cc1cc(C(=O)N3CCCC3)ccn1)C2 (stereo not given)
Percent Effect (30.3 µM, […]): 20.15%

COc1cccc2c1OCC(Cc1cc(C(N)=O)ccn1)C2 (stereo not given)
Percent Effect (30.3 µM, […]): 69.64%

CNC(=O)c1ccnc(CC2COc3c(cccc3OC)C2)c1 (stereo not given)
Percent Effect (30.3 µM, […]): -40.6%

CCOc1ncccc1CNC(=O)Nc1ccccc1
Percent Effect (30 µM): -12.58%

COc1nn(C)cc1-c1nnc(SCc2cccnc2)n1C
Percent Effect (30.3 µM, […]): -1.752%

CC(C)=CCC1(C(=O)O)CCCN(CCC(=O)NC2CC2)C1 (stereo not given)
Percent Effect (30.3 µM, […]): 0.5122%

CCN(CC)C(=O)c1nc2c(s1)CCN(Cc1cccc(OC)c1)CC2.O=C(O)C(F)(F)F
Percent Effect (30.3 µM, […]): -7.279%

Cc1cc(N(C)CCOc2ccccc2F)nc(N)n1
Percent Effect (30.3 µM, […]): 60.08%

COc1ccccc1OCCN(C)c1cc(C)nc(N)n1
Percent Effect (30.3 µM, […]): 6.974%

COc1ccc(OCCN(C)c2cc(C)nc(N)n2)cc1
Percent Effect (30.3 µM, […]): 6.601%

Cc1nc(C2CCCN2CC(=O)Nc2cc(C(C)(C)C)nn2C)no1 (stereo not given)
Percent Effect (30 µM): 12.3%

CC(C)n1cnnc1CN(C)CC1CCCNC1 (stereo not given)
Percent Effect (30.3 µM, […]): 32.72%

Cl.N#Cc1ccc(NC(=O)C2CSCN2)cc1 (stereo not given)
Percent Effect (30.3 µM, […]): 0.03454%

CS(=O)(=O)NCCC1CN(Cc2ccccc2F)CCO1 (stereo not given)
Percent Effect (30.3 µM, […]): 18.65%

OC1(Cn2ccnc2)CCN(C[C@]2(O)CCCN3CCCC[C@@H]32)CC1
Percent Effect (30.3 µM, […]): -28.91%

CC(=O)NCCNC(=O)Nc1cccc(Cl)c1SC(F)F
Percent Effect (30.3 µM, […]): 17.25%

O=C(NCCO)Nc1cccc(Cl)c1SC(F)F
Percent Effect (30 µM, 30.03 µM): -27.47%

CC(C(=O)Nc1cccc(Cl)c1SC(F)F)S(C)(=O)=O (stereo not given)
Percent Effect (30.3 µM, […]): 58.19%

CC(NCc1ccc(OCC(N)=O)cc1)c1ccc(Cl)c(Cl)c1.Cl (stereo not given)
Percent Effect (30.3 µM, […]): 12.13%

Cc1nc(C)n(CCNC2CCN(c3ncnc4c(C)csc34)CC2)n1
Percent Effect (30.3 µM, […]): -18.48%

Cc1noc2ncc(S(=O)(=O)Nc3cc(CC(C)(C)C)[nH]n3)cc12
Percent Effect (30.3 µM, […]): 32.33%
